From PubChem BioAssay AID1259422 (The Scripps Research Institute Molecular Screening Center, 2018) come the findings set out here.

Several values for one entry are separate records, joined by “and”; a condition that tells them apart may be missing. Equal values may be shown once. Among all 640,000 compounds or so, about 9,300 (1.5%) were called active. The sample as a whole holds a higher share of actives than the screen did. Unmarked numbers belong to inactive results. Rule as the data show it: active = inhibition above about 32%; inactive = the rest.

This test in a line: TEAD-YAP interaction inhibition, primary screen, TEAD-YAP interaction inhibitor project, luminescence, HEK-TIYL cells (AID 1259422).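 Also: 0% = median of test compound wells and 100% = reference inhibitor wells.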 To be noted: TEAD-Gal4/YAP UAS-luciferase luminescence, at 9.12 µM, hits give high values.
For `COc1ccc(C(=O)N=c2sc3cc4c(cc3n2C)OCCO4)cc1OC`, the inhibition is -1.41%.

`CC1=CC2=NC(=O)/C(=C\c3cc(C)n(-c4cccc(C)c4C)c3C)C(=N)N2O1`: the inhibition is 9.28%.

`Clc1ccc(CN2CCN(/N=C/c3c(Cl)nc4ccccn34)CC2)cc1`: the inhibition was 35.3% (active).

For the molecule `Cc1cc(C(=O)COC(=O)c2cc(Cl)cc(Cl)c2N)c(C)n1CC1CCCO1` (stereo not given), the inhibition is 7.73%.

With `N#C/C=C(/CC(O)(c1nc2ccccc2s1)C(F)(F)F)N1CCCC1` (stereo not given), the inhibition was 2.12%.

Regarding `COc1ccc(-c2cc(NC3CC3)nc(N)n2)cn1`, the inhibition was -43.5%.

With `Nc1nc(SCC(=O)Nc2ccc3c(c2)C(=O)c2ccccc2C3=O)n[nH]1`, the inhibition was -48.4%.

For the molecule `Cc1cc(NC(=O)c2cccn(OCc3ccc(F)cc3)c2=O)no1`, the inhibition was -2.96%.

On to `COc1ccccc1NC(CNS(=O)(=O)c1ccc(Cl)cc1)c1ccccc1` (stereo not given), for which the inhibition was -1.96%.

As to `COc1ccc(CCNc2nc(SCC#N)nc3ccccc23)cc1OC`, the inhibition is -11.4%.

As for `COc1ccc(OC)c(C(=O)c2ccc(C(=O)NC3CC(C)(C)NC(C)(C)C3)cc2)c1`, the inhibition is 17.9%.

With `COc1ccccc1Cn1c(SCC(=O)Nc2ccc(N(C)C)cc2)nc2ccccc2c1=O`, the inhibition is -7.65%.

`COc1ccc2c(c1OC)C(=O)N(c1ncn[nH]1)C2`: the inhibition is 3.4%.

Regarding `O=S(=O)(c1ccc(Br)c2ccccc12)N1CCN(Cc2ccccc2)CC1`, the inhibition was 14.9%.

With `CCc1ccc2oc(-c3ccc(NC(=O)c4ccccc4[N+](=O)[O-])cc3)nc2c1`, the inhibition is -50.9%.

For the molecule `O=C(Nc1ccc(C23CC4CC(CC(C4)C2)C3)cc1)c1cccs1`, the inhibition was 85.4% (active).

Regarding `CCCNC(=O)Cn1c(=O)oc2cc(Cl)ccc21`, the inhibition was 1.41%.

On to `Cc1ccc(S(=O)(=O)N2CCCC2C(=O)NCCO)cc1` (stereo not given), for which the inhibition is -1.16%.

Regarding `CCOc1ccccc1Nc1nnc(Cc2ccc(OC)cc2)c(=O)[nH]1`, the inhibition was 3.03%.

Consider `CCOC(=O)C1=C(C)NC2=C(C(=O)CC(c3ccccc3)C2)C1c1ccccn1` (stereo not given), for which the inhibition is 11.1% and 10.6%.

Take `COc1ccc(CSc2n[nH]c(C)n2)cc1Cl`: the inhibition is 44.5% (active).

As for `Nc1ncnc(NCc2ccc(Cl)cc2)c1[N+](=O)[O-]`, the inhibition was -0.74%.

`Cc1ccc(CC(=O)Nc2ccc(Cl)c([N+](=O)[O-])c2)cc1`: the inhibition was -2.28%.

As to `c1ccc(N2CCN(N=C3c4ccccc4-c4ccccc43)CC2)nc1`, the inhibition was -13.3%.

On to `Cc1ccc(-c2cnn3c(NCCCN4CCOCC4)ccnc23)cc1C`, for which the inhibition was 10.5%.

For `COc1cccc(C(=O)NC(=S)Nc2ccc(Br)c(C)n2)c1`, the inhibition is -5.25%.

For the molecule `CCN(CC)C(=O)c1sc(NC(=O)c2cccc(OC)c2)c(C(=O)OC(C)C)c1C`, the inhibition was 7.6%.

Take `CCOC(=O)CSC1=C(C#N)C(c2sccc2C)CC(=O)N1` (stereo not given): the inhibition is 56.8% (active).

In the case of `COc1ccc(-c2nc(NCc3ccccc3)c3ncn(Cc4ccc(C(F)(F)F)cc4)c3n2)cc1`, the inhibition was 5.78%.

Consider `CCOC(=O)N1CCc2c(sc(NC(=O)c3ccc([N+](=O)[O-])s3)c2C#N)C1`, for which the inhibition was 3.38%.

As for `COc1ccc(C[C@@H]2NC(=O)[C@@H]3C[C@H](NCc4cnn(-c5ccccc5F)c4)CN3C2=O)cc1`, the inhibition is 10.7%.

For `N#CC1(NS(=O)(=O)c2cc([N+](=O)[O-])ccc2Cl)CCCCC1`, the inhibition is -2.76%.

Regarding `CCCC(=O)Nc1nc2ccc(S(=O)(=O)N(C)C)cc2s1`, the inhibition was -15.2%.

Regarding `O=[N+]([O-])/C=C/c1ccc2c(ccn2Cc2ccccc2)c1`, the inhibition is 33.9% (active).

Regarding `NC(=O)c1c(NC(=O)Cc2ccccc2)sc2c1CCCCC2`, the inhibition was -7.09%.

For the molecule `CC(C)n1cnc2c(NC3CC3)nc(-c3ccc(N4CCOCC4)nc3)nc21`, the inhibition was 1.84%.

As to `O=C(Nc1ccc(Oc2ccccc2)cc1)c1ccc2c(=O)n(CCc3ccccc3)c(=S)[nH]c2c1`, the inhibition is 4.57%.

Turning to `COc1ccccc1NC(=O)COC(=O)C(C)N1C(=O)C(=O)c2ccccc21` (stereo not given), the inhibition is 13.1%.

Regarding `Cc1cc(/C=C2/SC(=O)N(C)C2=O)c(C)n1-c1ccc(I)cc1`, the inhibition was -24.8%.

As to `O=[N+]([O-])c1ccc2c(c1)nc1ccccn12`, the inhibition is -11.7%.

Consider `CCOC(=O)c1cc(S(=O)(=O)NCc2ccc(Cl)cc2)cn1C`, for which the inhibition is 2.16%.

Turning to `COc1ccc(OC)c(NC(=O)CSc2nc3cc(OC)ccc3cc2C#N)c1`, the inhibition is 6.71%.

With `COc1ccc(C(=O)CSC2=C(C#N)C(c3cccs3)CC(=O)N2)cc1` (stereo not given), the inhibition is -82.2%.

Regarding `COc1cccc(-c2cnnc(N(C)CCC3CCOCC3)n2)c1`, the inhibition is -25.5%.

`Cc1cccc(N2CC(O)=C(c3nc4ccccc4c(=O)[nH]3)C2=N)c1C`: the inhibition was 46.8% (active).

Consider `COc1cc(NC(=O)CC(C)C)c(C(=O)O)cc1OC`, for which the inhibition is 12.1%.

On to `CC(C)(C)NCC(O)COc1c(Br)ccc2c1sc1nc3n(c(=O)c12)CCCCC3` (stereo not given), for which the inhibition was -32.7%.

Take `Cc1cccc(-n2c(SCC(=O)NNC(=O)c3ccco3)nnc2-c2cccnc2)c1C`: the inhibition is -0.49%.

Turning to `Cc1cc(N2CCCCC2)nc(NCCNC(=O)C2CCCO2)n1` (stereo not given), the inhibition was 42.3% (active).

With `CC[n+]1cc(C)ccc1/C=C/c1ccc(N(C)C)cc1`, the inhibition was 86.9% (active).

Regarding `Cc1ccnc(NC(c2ccc3cccnc3c2O)c2c(F)cccc2Cl)c1` (stereo not given), the inhibition is 34.7% (active).

For `Cc1cc2nc(-c3ccc(NC(=O)c4cc5ccccc5o4)cc3)oc2cc1C`, the inhibition is -23.6%.

Regarding `Cn1c(/C(C#N)=C/c2ccccc2)nc2ccccc21`, the inhibition was 2.92%.

As to `C=CCNc1ccc([N+](=O)[O-])cc1C#N`, the inhibition was 3.17%.

Turning to `CCN1/C(=C/c2cc(C)[n+](N3CCN(C)CC3)c(C)c2)Sc2ccccc21`, the inhibition is 75.1% (active).

As to `CC(C)n1cnc2c(NCc3nc4ccccc4[nH]3)nc(Cl)nc21`, the inhibition was 61.8% (active).

Regarding `CCCOC(=O)C1=C(C)NC2=C(C(=O)CC(C)(C)C2)C1c1cccs1` (stereo not given), the inhibition was -1.04% and 6.64%.

Consider `O=c1c(Cl)c(Cl)cnn1-c1nc2ccccc2[nH]1`, for which the inhibition was 56.5% (active).

Take `COc1ccc(OC)c(C2/C(=C(\O)c3ccc(Br)cc3)C(=O)C(=O)N2CCCn2ccnc2)c1` (stereo not given): the inhibition was -4.36%.

In the case of `COc1ccc(CC(=O)c2ccc(OC)cc2)cc1`, the inhibition was -37.9%.

Take `COc1ccc(NC(=O)CSc2nc3c(sc(=S)n3-c3ccccc3F)c(=O)n2-c2ccc(F)cc2)c(OC)c1`: the inhibition is 15.7%.

Regarding `Cc1cc(C)c(NC(=O)c2c(Cl)nc(C)c(Cl)c2C)c(C)c1`, the inhibition is -2.91%.

Consider `CC(=O)Nc1nc(-c2ccc(C)c(C)c2)cs1`, for which the inhibition is -61.1%.

With `Cc1ccccc1Nc1ncnc2nc[nH]c12`, the inhibition was -0.78%.

As to `CC(C)(C#N)OC(=O)Nc1cccc(Cl)c1`, the inhibition was -3.72%.

As to `Cc1ccc(-n2ncc3c(N4CCN(C)CC4)ncnc32)c(C)c1`, the inhibition was -7.59%.

On to `CC(=O)Nc1ccc(N2C(=O)c3ccc4c5c(ccc(c35)C2=O)C(=O)N(c2ccc(NC(C)=O)cc2)C4=O)cc1`, for which the inhibition was 5.3%.

As to `COC(=O)c1c(NC(=O)C(C)N2C(=O)c3ccccc3C2=O)sc2c1CCCC2` (stereo not given), the inhibition was -8.49%.

With `COCC1CCN(C(=O)c2cc(COc3ccc4ncccc4c3)on2)C1` (stereo not given), the inhibition is 30.8%.

As to `O=S(=O)(O)CCC[n+]1ccc(/C=C/c2c[nH]c3ccccc23)cc1`, the inhibition is 3.32%.

Turning to `CCc1ccc(NC(=O)c2ncn[nH]2)cc1`, the inhibition was 47.9% (active).

With `CCCCOC(=O)C(C)Oc1ccc2c(=O)c(-c3ccc(Cl)cc3)coc2c1` (stereo not given), the inhibition was -32.8%.

`c1ccc(CN2CCC(Nc3nc(-c4ccccc4)nc4c3ncn4C3CCCCC3)CC2)cc1`: the inhibition was 6.01%.

On to `CCCn1c(=S)[nH]c2cc(C(=O)NCCN(CC)CC)ccc2c1=O`, for which the inhibition is 12.2%.

As to `Cc1cnnn1-c1ccc(Nc2nccc(-c3cc(C#N)cc(N4CCOCC4)c3)n2)cc1`, the inhibition is 1.73%.

Consider `COc1ccc(CNC(=O)CCc2c(C)nc3cc(-c4ccccc4)nn3c2C)cc1`, for which the inhibition was 2.84%.

`C#Cc1cccc(NC(=O)c2ccc(-c3ccccc3)cc2)c1`: the inhibition was -53.1%.

`Cc1ccc[n+](CC(=O)c2ccc(Cl)cc2)c1C`: the inhibition is 1.36%.

In the case of `COc1ccccc1NC(=O)C1=C(C)Nc2nc3ccccc3n2C1c1cccs1` (stereo not given), the inhibition is 46.5% (active).

Turning to `Cc1c(Cl)cccc1NC(=O)NNC(=O)C(N)=O`, the inhibition was 17%.

For `O=C(NC(=O)c1cccc(F)c1)OC1CCS(=O)(=O)C1` (stereo not given), the inhibition was -5.15%.

With `O=C(CSc1nc2ccccc2s1)Nc1ccc(O)c(C(=O)O)c1`, the inhibition is -2.73%.

On to `NC(=O)c1ccc(-c2nccc(NC3CCN(Cc4ccccc4)CC3)n2)cc1`, for which the inhibition is -1.25%.

With `CCSCCOC(=O)C1=C(C)NC2=C(C(=O)CC(c3cccs3)C2)C1c1ccsc1` (stereo not given), the inhibition is 1.93%.

Take `O=C(N/N=C/c1ccccc1Cl)C(=O)N/N=C/c1ccccc1Cl`: the inhibition is 9.07%.

Regarding `O=c1c2nccnc2[nH]c(=S)n1CCc1ccccc1`, the inhibition was 32.2% (active).

For `CC(=O)Nc1ccc(Nc2cc(C)nc(-n3nc(C)cc3C)n2)cc1`, the inhibition was 36% (active).

As for `Cc1ccc(CC(=O)Nc2ncccn2)cc1`, the inhibition was 1.2%.

`CN(C(=O)n1nnc2ccccc21)c1ccccc1`: the inhibition was 44.2% (active).

Regarding `CCOc1ccc(C(=O)NC(=S)Nc2ccc(N3CCCCC3)cc2)cc1`, the inhibition was -3.84%.
